# Earlier results, collected in PubChem BioAssay AID977608.
# In all, about 4,300 compounds went through this assay and about 4,300 (100%) were called active. No cut-off is given here; in the data, nearly all actives have IC50 up to about 1400 µM. So high a share suggests a set chosen from earlier hits. This is one part of the list. *1 amine or outer side, *2 acyl side, *3 side chain or, on linkers, in order; H or OH if unused. Where a SMILES comes first, the peptide text is derived from it. Square brackets hold non-standard residues; d marks the D form. Residues, ends and D or L forms follow the SMILES beside them. Side-chain parts run from the residue outwards. Peptide text beside a SMILES is read from it. [ ]: non-standard residue; d: D form. The star is where a group is joined. N(2S-NH-3-Ph-propyl)Phe = O=C([C@H](Cc1ccccc1)N(C[C@H](Cc1ccccc1)N[*:3])[*:1])[*:2]; Orn(CH(NH2)2) = NC(N)NCCC[C@H](N)C(=O)O; X1 = CC(N)NCCC[C@H](N)C(=O)*; Nle = CCCC[C@H](N)C(=O)O
# Test: literature IC50 values for PDB complexes, PDB-derived complexes (AID 977608)
# Conditions: PDB protein-ligand complexes
# [1] = protein: metallodependent class II fructose-1,6-bisphosphate aldolase (FBA-tb), PDB entry 4a22 unless noted
structure (smiles),measurement,setting,value
COCCN/C=C1/C(=O)N(C)c2ccc(C(F)(F)F)cc2N(c2ccccc2)C1=O,IC50,[1],"890 nM [protein: HIV-1 capsid protein (N-terminal domain), PDB entry 4inb] (active)"
C[N+](C)(C)CCCP(O)O,IC50,[1],"520 nM [protein: human gamma-butyrobetaine hydroxylase, PDB entry 4bgk] (active)"
O=C(O)c1ccc2cccc(O)c2n1,IC50,[1],"10000 nM [protein: M. tuberculosis's class IIa fructose 1,6-bisphosphate aldolase, MtFBA, PDB entry 4lv4] (active)"
c1csc(-c2cc(CNC34CC5CC(CC(C5)C3)C4)no2)c1,IC50,[1],"16000 nM [protein: Membrane ion channel M2, PDB entry 2ly0] (active)"
COCN1CCC(C(N)=O)CC1,IC50,[1],"300000 nM [protein: ACETYLCHOLINESTERASE, PDB entry 3zlv] (active)"
Cc1cc(S(=O)(=O)N(Cc2ccc(CN)cc2)[C@H](C)C(=O)NO)ccc1F,IC50,[1],5600 nM [PDB entry 4pkv] (active)
Cc1cc(S(=O)(=O)N(Cc2ccc([N+](=O)[O-])cc2)[C@H](C)C(=O)NO)ccc1F,IC50,[1],14900 nM [PDB entry 4pkt] (active)
Cc1cc(S(=O)(=O)N(Cc2ccccc2)[C@H](C)C(=O)NO)ccc1F,IC50,[1],15200 nM [PDB entry 4pkr] (active)
Cc1cc(S(=O)(=O)N(Cc2cccc(N)c2)[C@H](C)C(=O)NO)ccc1F,IC50,[1],30000 nM [PDB entry 4pku] (active)
Cc1cc(S(=O)(=O)N(Cc2cccnc2)[C@H](C)C(=O)NO)ccc1F,IC50,[1],15200 nM [PDB entry 4pks] (active)
FC(F)(F)c1nc2ccccc2[nH]1,IC50,[1],"138 µM [protein: 3-OXOACYL-[ACYL-CARRIER-PROTEIN] REDUCTASE FABG, PDB entry 4bnt] (active)"
CCOC(=O)CC[C@H](C[C@@H]1CCNC1=O)NC(=O)[C@@H](CC(=O)[C@@H](NC(=O)c1cc(C)on1)C(C)C)Cc1ccc(F)cc1,IC50,[1],"1670 nM [protein: 3C proteinase, PDB entry 4ght] (active)"
O=C(CO[P+](O)(O)O)N(O)CCCCO[P+](O)(O)O,IC50,[1],3.2 nM (active)
CCC(CC)O[C@@H]1CC(C(=O)O)C[C@H](N)[C@H]1NC(C)=O (stereo not given in full),IC50,[1],"0.5 nM [protein: Neuraminidase, PDB entry 4hzx] (active)"
CCC(CC)O[C@@H]1CC(C(=O)O)=C[C@H](N)[C@@H]1NC(C)=O,IC50,[1],"0.9 nM [protein: Influenza Neuraminidase H3N8, PDB entry 4m3m] (active)"
CCC(CC)O[C@@H]1C[C@@H](C(=O)O)C[C@H](N)[C@H]1NC(C)=O,IC50,[1],"0.79 nM [protein: Neuraminidase, PDB entry 4mwq] (active)"
CCC(CC)O[C@@H]1C[C@H](C(=O)O)C[C@H](N)[C@H]1NC(C)=O,IC50,"protein: Neuraminidase7, PDB entry 4qn7",0.84 nM (active)
same,IC50,"protein: Neuraminidase, PDB entry 4mww",215000 nM (active)
Nc1c2c(nc3cc(Cl)ccc13)C[C@H]1C=C(CCO)C[C@@H]2C1,IC50,[1],"1.1 nM [protein: ACETYLCHOLINESTERASE, PDB entry 4bdt] (active)"
Nc1c2c(nc3cc(Cl)ccc13)C[C@H]1C=C(CCCCn3cc(CO)nn3)C[C@@H]2C1,IC50,[1],"0.43 nM [protein: ACETYLCHOLINESTERASE, PDB entry 4a16] (active)"
O=C(O)Cc1cc(=O)oc2c(O)c(O)ccc12,IC50,[1],"4800 nM [protein: Reverse transcriptase/ribonuclease H RT RNase H, PDB entry 4qag] (active)"
CC[C@H](C)[C@H]1NC(=O)[C@@H](NC(=O)[C@H](C)[C@H](O)C(C)C)[C@@H](C)OC(=O)[C@@H]2COC(=O)CNC(=O)/C=C/[C@]3(CO3)[C@@H](C)Oc3ccc(cc3)[C@H](NC1=O)C(=O)N(C)[C@@H](Cc1ccccc1)C(=O)N[C@H]([C@@H](C)O)C(=O)N2,IC50,[1],"200 nM [protein: Escherichia coli RNA polymerase, PDB entry 4mex] (active)"
C[C@H](N)C(=O)N[C@@H](C)C(=O)N[C@@H](C)C(=O)O,IC50,[1],"340000 nM [protein: DI-OR TRIPEPTIDE\:H+ SYMPORTER, PDB entry 4d2d] (active)"
C[C@@]1(O)CCN2C(=O)CCc3cccc1c32,IC50,[1],"198000 nM [protein: DUAL SPECIFICITY MITOGEN-ACTIVATED PROTEIN KINASE KINASE 1, PDB entry 3zlw] (active)"
Oc1cc(Cl)ccc1Oc1ccc(Cl)cc1Cl,IC50,[1],"54.7 µM [protein: Enoyl-[acyl-carrier-protein] reductase hERG, PDB entry 4w9n] (active)"
Nc1nc2nc(C(=O)NCCNC(=O)O)cnc2c(=O)[nH]1,IC50,[1],28000 nM [PDB entry 4mx5] (active)
Nc1nc2nc(C(=O)NCCNC(=O)Nc3ccccc3)cnc2c(=O)[nH]1,IC50,[1],209000 nM [PDB entry 4mx1] (active)
NCCCCC[C@@H](C[SeH5])C(=O)O,IC50,[1],"2 nM [protein: Carboxypeptidase B, PDB entry 3wc5] (active)"
CCCC[C@H](NC(=O)[C@H](C)NC(=O)[C@H](CCC(=O)O)NC(=O)[C@H](Cc1ccccc1)NC[C@H](Cc1ccccc1)NC(=O)[C@@H](NC(=O)[C@@H](N)CCCNC(C)N)C(C)C)C(=O)O (stereo partly drawn) (H-[N(2S-NH-3-Ph-propyl)Phe]([Val-X1])EA[Nle]-OH),IC50,[1],"142 nM [protein: HIV-1 PROTEASE (Q7K, L10I, D25N, M36V, M46L, I54V, I62V, L63P, A71V, V82T, I84V, L90M mutation), PDB entry 4gye] (active)"
Nc1ncnc2c1ncn2[C@@H]1O[C@H](CO[P+](=O)O[C@@H]2[C@H](O)[C@@H](CO[P+](O)(O)O[C@@H]3[C@H](O)[C@@H](CO[P+](O)(O)O)O[C@H]3n3cnc4c(N)ncnc43)O[C@H]2n2cnc3c(N)ncnc32)[C@@H](O)[C@H]1O (stereo not given in full),IC50,[1],"13 nM [protein: interferon-induced endoribonuclease, ribonuclease L, PDB entry 1wdy] (active)"
Oc1c(Br)cccc1-c1[nH]c(Br)c(Br)c1Br,IC50,[1],"19000 nM [protein: Non-Mevalonate Pathway Enzyme IspD from Arabidopsis thaliana, PDB entry 4nan] (active)"
Oc1c(Br)cc(Br)cc1-c1[nH]c(Br)c(Br)c1Br,IC50,[1],"1400 nM [protein: Non-Mevalonate Pathway Enzyme IspD from Arabidopsis thaliana, PDB entry 4nak] (active)"
Oc1c(Cl)cc(Cl)cc1-c1[nH]c(Br)c(Br)c1Br,IC50,[1],"2200 nM [protein: Non-Mevalonate Pathway Enzyme IspD from Arabidopsis thaliana, PDB entry 4nal] (active)"
CC(C)C[C@H](NC(=O)[C@H](CO)NC(=O)[C@H](CO)NC(=O)[C@H](CCC(=O)O)NC(=O)[C@H](Cc1ccc(O)cc1)NC(=O)[C@H](Cc1ccc(O)cc1)NC(=O)[C@H](CCCNC(N)N)NC(=O)[C@@H](N)Cc1c[nH]c2ccccc12)C(=O)N[C@@H](CCC(=O)O)C(=O)N1CCC[C@H]1C(=O)N[C@@H](Cc1ccc(O)cc1)C(=O)N1CCC[C@H]1C(=O)N[C@@H](CC(=O)O)C(=O)O (H-W[Orn(CH(NH2)2)]YYESSLEPYPD-OH),IC50,[1],2 nM [PDB entry 1haa] (active)
CC(C)C[C@H](NC(=O)[C@H](CO)NC(=O)[C@H](CO)NC(=O)[C@H](CCC(=O)O)NC(=O)[C@H](Cc1ccc(O)cc1)NC(=O)[C@H](Cc1ccc(O)cc1)NC(=O)[C@H](CCCNC(N)N)NC(=O)[C@@H](N)Cc1c[nH]cn1)C(=O)N[C@@H](CCC(=O)O)C(=O)N1CCC[C@H]1C(=O)N[C@@H](Cc1c[nH]c2ccccc12)C(=O)N[C@@H](Cc1ccc(O)cc1)C(=O)N1CCC[C@H]1C(=O)N[C@@H](CC(=O)O)C(=O)O (H-H[Orn(CH(NH2)2)]YYESSLEPWYPD-OH),IC50,[1],120 nM [PDB entry 1jbd] (active)
CC(C)C[C@H](NC(=O)[C@H](CO)NC(=O)[C@H](CO)NC(=O)[C@H](CCC(=O)O)NC(=O)[C@H](Cc1ccc(O)cc1)NC(=O)[C@H](Cc1ccc(O)cc1)NC(=O)[C@H](CCCNC(N)N)NC(=O)[C@@H](N)Cc1ccccc1)C(=O)N[C@@H](CCC(=O)O)C(=O)N1CCC[C@H]1C(=O)N[C@@H](Cc1c[nH]c2ccccc12)C(=O)N[C@@H](CC(=O)O)C(=O)N[C@@H](CC(=O)O)C(=O)O (HELM PEPTIDE1{F.[NC(N)NCCC[C@H](N[*:1])C(=O)[*:2]].Y.Y.E.S.S.L.E.P.W.D.D}$$$$V2.0),IC50,[1],4.9 nM [PDB entry 1rgj] (active)
C[C@@H]1Oc2ccc(CN3CC=C(c4ccc(Cl)cc4)CC3)cc2NC1=O,IC50,[1],"3 nM [protein: Poly [ADP-ribose] polymerase 1, PDB entry 4l6s] (active)"
COC(=O)C[C@@H](C)c1n[nH]c2nc(N)[nH]c(=O)c2c1=O,IC50,[1],"376000 nM [protein: Dihydropteroate synthase, PDB entry 4d8a] (active)"
CCC(CC)Oc1cc(C(=O)O)cc(N)c1NC(C)=O,IC50,[1],"8.31 nM [protein: Neuraminidase, PDB entry 4hzz] (active)"
CCc1c(C)nc(-c2ccc(Cl)s2)nc1Nc1ccc(CC(=O)O)cc1,IC50,[1],"32 nM [protein: Catalytic Domain Of Human Phosphodiesterase 4B, PDB entry 4myq] (active)"
Cc1ccc(-c2c([C@H](OC(C)(C)C)C(=O)O)c(C)nc3ccccc23)cc1C,IC50,[1],"55 nM [protein: HIV-1 Integrase (F185K mutation), PDB entry 4e1m] (active)"
Cc1nc2ccccc2c(-c2cc(F)c3c(c2C)CCCO3)c1[C@H](OC(C)(C)C)C(=O)O,IC50,[1],"67 nM [protein: HIV-1 integrase (F185K mutation), PDB entry 4e1n] (active)"
Cc1nc(-c2nc3ccc(Cl)cc3[nH]2)c(C)c(-c2ccccc2)c1[C@H](OC(C)(C)C)C(=O)O,IC50,[1],"5.03 nM [protein: Integrase HIV-1 IN CCD F185K/A128T, PDB entry 4o5b] (active)"
CO[C@H](C(=O)O)c1c(C)nc2ccc(Br)cc2c1-c1ccc(Cl)cc1,IC50,"protein: HIV-1 Integrase catalytic core domain (A128T, F185K mutation), PDB entry 4jlh",4000 nM (active)
same,IC50,"protein: HIV-1 Integrase, PDB entry 4dmn",2300 nM (active)
